Assay results: PubChem BioAssay (NCATS)
Records with an inconclusive call do not appear. Active and inactive are the calls of the source. Calls follow the shape of the dose curve; as a rule, active = well fitted curve in the direction sought with a large enough effect; inconclusive = small, poorly fitted or top-dose-only effect, or another doubt; inactive = no such curve, though single readings can be large; an effect the other way counts as inactive or inconclusive.

Columns and labels:
[1] = HEK-293 Cancer Cell Toxicity qHTS against the NCATS CANVASS Library (AID 1347355); conditions: HEK-293 viability, CellTiter-Glo luminescence, 72 h; series mostly up to 46.1 µM; also: nearly all actives have a fitted effect of over 65% in size
Method in brief: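 First, 1000 cells go into each well and rest for 4 hours. Next, an 11-point dilution range is pinned in. Plates then incubate 72 hours before CellTiter-Glo addition and luminescence reading.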

[2] = HPAF-II 24hr Apoptosis Induction qHTS against the NCATS CANVASS Library (AID 1347356); conditions: HPAF-II caspase-3/7 Caspase-Glo luminescence; series mostly up to 91.4 µM
Method in brief: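 Cells seeded at 500 per well, then compounds pin-transferred in an 11-point concentration series. After 24 hours at 37 degrees C, Caspase-Glo 3/7 was added and luminescence measured following 15 min at room temperature.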

[3] = HEK293 18hr Apoptosis Induction qHTS against the NCATS CANVASS Library (AID 1347357); conditions: HEK293 caspase-3/7 Caspase-Glo luminescence; series mostly up to 91.4 µM
Method in brief: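 Luminescent caspase-3/7 signal is measured in HEK293 cells exposed for 18 hours to an 11-point concentration series; doxorubicin serves as the plate control.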

[4] = HPAF-II 12hr Apoptosis Induction qHTS against the NCATS CANVASS Library (AID 1347358); conditions: HPAF-II caspase-3/7 Caspase-Glo luminescence; series mostly up to 91.4 µM
Method in brief: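 Cells plated at 500 per well are dosed with compound and incubated 12 hours at 37 degrees C. Caspase-Glo 3/7 reagent is added and, after 15 min at room temperature, luminescence proportional to caspase activity is measured.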

[5] = HEK293 24hr Apoptosis Induction qHTS against the NCATS CANVASS Library (AID 1347359); conditions: HEK293 caspase-3/7 activation, Caspase-Glo luminescence; series mostly up to 91.4 µM
Method in brief: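 Caspase-3/7 activation measured as luminescence from the DEVD-based Caspase-Glo reagent, 15 min at room temperature, following 24-hour compound treatment of HEK293 cells.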

[6] = HPAF-II 18hr Apoptosis Induction qHTS against the NCATS CANVASS Library (AID 1347360); conditions: HPAF-II caspase-3/7 luminescence; series mostly up to 91.4 µM
Method in brief: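 Apoptosis was scored as caspase-3/7 activity in HPAF-II pancreatic cancer cells treated 18 hours with an 11-point concentration series.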

[7] = HEK293 12hr Apoptosis Induction qHTS against the NCATS CANVASS Library (AID 1347361); conditions: HEK293 caspase-3/7 Caspase-Glo luminescence; series mostly up to 91.4 µM
Method in brief: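 Apoptosis in HEK293 was scored as caspase-3/7 luminescence following 12 h treatment with a compound concentration series in qHTS format.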

[8] = tested on: NAD(P)H diaphorase (Clostridium kluyveri); test: Diaphorse counterscreen qHTS: Assay Interference Panel against the NCATS CANVASS Library (AID 1347362); conditions: Diaphorase enzyme, resazurin to resorufin fluorescence; series mostly up to 114 µM
Method in brief: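 Counterscreen for coupling-enzyme interference: resorufin fluorescence from resazurin/NADH turnover, read after 5 min at room temperature. Compounds were tested over an 11-point series after 15 min dark preincubation with diaphorase in PBS-Tween.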

[9] = target: Luciferin 4-monooxygenase (Photinus pyralis) (UniProt P08659); test: Firefly luciferase counterscreen qHTS: Assay Interference Panel against the NCATS CANVASS Library (AID 1347363); conditions: purified firefly luciferase, luminescence inhibition, 5 min; series mostly up to 57.5 µM
Chain of Luciferin 4-monooxygenase (Photinus pyralis) (P08659 whole entry, looked up): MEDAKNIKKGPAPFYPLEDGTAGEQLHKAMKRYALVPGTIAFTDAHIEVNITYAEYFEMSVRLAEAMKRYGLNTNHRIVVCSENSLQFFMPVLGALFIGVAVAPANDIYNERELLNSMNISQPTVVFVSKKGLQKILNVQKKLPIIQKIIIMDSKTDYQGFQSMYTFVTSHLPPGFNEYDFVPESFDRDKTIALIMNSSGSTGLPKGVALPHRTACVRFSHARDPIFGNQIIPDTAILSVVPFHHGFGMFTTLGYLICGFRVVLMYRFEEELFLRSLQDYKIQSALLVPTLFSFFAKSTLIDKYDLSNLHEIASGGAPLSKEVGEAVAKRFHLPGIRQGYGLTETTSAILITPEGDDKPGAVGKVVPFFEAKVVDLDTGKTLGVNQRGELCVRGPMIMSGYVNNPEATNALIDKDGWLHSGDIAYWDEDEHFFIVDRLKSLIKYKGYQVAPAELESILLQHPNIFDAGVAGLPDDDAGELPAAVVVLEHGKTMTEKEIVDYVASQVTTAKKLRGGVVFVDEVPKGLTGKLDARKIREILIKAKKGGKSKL
Method in brief: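 Luminescence inhibition readout: compounds (11-point qHTS) sat 15 min at room temperature with substrate mix (0.013 mM luciferin and ATP), then firefly luciferase was added and signal read 5 min later.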

[10] = KB-8-5-11 Cancer Cell Toxicity qHTS against the NCATS CANVASS Library (AID 1347364); conditions: KB-8-5-11 MDR cells viability, CellTiter-Glo, 72 h; series mostly up to 46.1 µM; also: nearly all actives have a fitted effect of over 75% in size
Method in brief: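 Terse: KB-8-5-11, 500 cells/well, 72 hr, 37C/5% CO2, 11-pt titration, CellTiter-Glo readout; confirmatory runs ± 1uM tariquidar in medium.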

Measured: outcome

O=C(O)Cc1c[nH]c2ccc(O)cc12
inactive: [1] | [2] | [3] | [4] | [5] | [6] | [7] | [8] | [9] | [10]

CC(=O)NCCc1c[nH]c2ccc(O)cc12
inactive: [1] | [2] | [3] | [4] | [5] | [6] | [7] | [9] | [10]
